The campaign covered roughly 21,000 compounds. Fewer than 10 showed an effect of 50% or more. The list is a sample of the results. Entries with a potency or affinity are not part of this list.

The term Inhibition denotes the drop in the measured response relative to a control, in per cent. The low end stands for a response near the control, the high end for a response far below the control.

This experiment deals with Acinetobacter baumannii. To be noted: Concentration 20 uM; ASSAY_TEST Inhibition of Bacterial Growth; detection method Absorption (OD600); MEDIA CAMHB; plate type 384well; NBS; CORNING #3640; time 18 hr.
Regarding `O=C(CN1CCOCC1)Nc1ccc2ncnc(Nc3ccc(OCc4cccc(F)c4)c(Cl)c3)c2c1`, the Inhibition worked out at 8.91%. For `Cl.O=C(Nc1ccc(N2CCNCC2)nc1)c1oc(-c2ccccc2)nc1C(F)(F)F` the value was 4.8%.
